In the library only some 4.4% were active in any assay of this set; here they are far more common.
D1 antagonist: blocks dopamine activation of the human D1 receptor | 360,000 tested, 3.2% active | activity change, negative = inhibition, % at 10 µM | HEK293 TREx D1 cells, calcium flux, dopamine EC80; hits give low values | P21728; in the data active = activity change below about -30%
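Tetracycline-induced HEK293 T-REx cells with force-coupled D1 receptor were loaded with a no-wash calcium dye. Compound was added after a 10 s baseline and read kinetically for 180 s; EC80 dopamine was then added and calcium flux followed another 180 s.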
D1 potentiator: human D1 dopamine receptor positive modulation | potentiation, % at 10 µM | HEK293 TREx D1 cells, calcium flux, dopamine EC20 potentiation | 360,000 tested, 0.036% active | P21728; in the data active = potentiation above about 30%
TRHR ag: TRH receptor (human) agonism. AID 493084. activation, % at 2 µM. TRHR cells, calcium flux fluo-8, FDSS agonist mode. 360,000 tested, 0.18% active
Target sequence (P34981 whole entry, looked up): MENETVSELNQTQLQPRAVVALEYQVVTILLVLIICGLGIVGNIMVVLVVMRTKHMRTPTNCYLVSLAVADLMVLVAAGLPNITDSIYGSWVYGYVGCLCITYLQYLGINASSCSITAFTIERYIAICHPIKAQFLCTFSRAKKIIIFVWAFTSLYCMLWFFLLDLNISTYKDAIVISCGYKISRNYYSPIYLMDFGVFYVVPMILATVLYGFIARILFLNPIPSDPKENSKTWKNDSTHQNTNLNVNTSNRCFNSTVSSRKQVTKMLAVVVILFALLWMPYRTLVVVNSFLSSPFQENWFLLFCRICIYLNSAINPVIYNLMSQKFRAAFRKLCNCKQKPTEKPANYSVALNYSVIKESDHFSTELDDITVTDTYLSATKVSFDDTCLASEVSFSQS
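TRHR-expressing cells, plated overnight in medium with 10% serum, were loaded with fluo-8 calcium dye at room temperature. After a 10 s baseline, library compound was pin-added and calcium release was recorded kinetically (ex 480/em 530) as agonist response.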
D1 agonist: agonists of human D1 dopamine receptor | P21728 | HEK293 T-REx D1 cells, calcium flux, agonist mode | activation, % at 2 µM | 360,000 tested, 1% active | AID 504660
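Tetracycline-induced HEK293 TREx D1 cells, force-coupled to calcium signalling, were dye-loaded with a no-wash calcium kit. Compound was pin-added after a 10 s baseline. Fluorescence was read kinetically at 1 cycle/s for 180 s, with calcium rises flagged as agonism.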
USP1 inh: inhibitors of human USP1/UAF1 deubiquitinase | O94782 | recombinant USP1/UAF1, Ub-Rhodamine cleavage fluorescence | Potency, µM (highest dose often 57.1 µM), hits mostly inhibitors | 390,000 tested, 0.23% active | AID 743255; active = well fitted inhibition curve with a large enough effect; inconclusive = small, poorly fitted or top-dose-only effect; inactive = no such curve, though single readings can be large or run the other way; note: nearly all actives have a fitted effect of over 60% in size
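USP1/UAF1 complex (1 nM) preincubated 15 min at room temperature with compound, then Ub-Rho substrate (150 nM final) added. Kinetic fluorescence at 480/540 nm over 6 reads at 60 s intervals; 50 mM HEPES pH 7.8, 0.5 mM EDTA, 0.1 mg/ml BSA, 1 mM TCEP, 0.01% Tween-20.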
TRHR enhancer: TRH receptor (human) allosteric enhancement | P34981 | TRHR cells, fluo-8 calcium fluorescence, EC20 TRH enhancement | enhancement, % at 2 µM | 360,000 tested, 0.66% active; in the data active = enhancement above about 30%
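Enhancer read-out: after compound pinning and an initial kinetic agonist-mode read, an EC20 of TRH (10 nM final) was injected and fluo-8 calcium signal (Ex 480/Em 530) followed at 1 s/cycle for 100 cycles in TRHR-expressing cells.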
Each line names hits and unclear results; the compound was inactive in the other large screens. Cut-off read from the data, not from the text of the source, unless noted: active = activation above about 30%; inactive = the rest.

CC(C)OC(=O)c1cccc(-c2ccc(C=O)o2)c1	TRHR enhancer 36
Nc1cc(-c2ccccc2)c[nH]c1=O	none (no result: USP1 inh)
COc1cc(-c2cc(-c3nnco3)c3ccccc3n2)cc(OC)c1OC	D1 antagonist -96
Cc1c(OC(C)C(=O)NCc2ccncc2)ccc2c3c(c(=O)oc12)CCC3 (configuration not stated)	none
Clc1ccccc1OCCN1CCC(Cc2ccccc2)CC1	D1 antagonist -42
CCCCN1C(=O)CN(C2CCCCCC2)C(=O)C1c1ccc(OCC)c(OC)c1 (configuration not stated)	none
Cc1ccc(C(=O)/C=C/c2cn(CC(O)CN3CCOCC3)c3ccccc23)cc1 (configuration not stated)	none
O=C(Nc1cc(-c2ccc(Cl)cc2)no1)c1ccc(F)cc1	none
COCCCNC(=O)c1oc2c(c1C)-c1nn(Cc3cccc(Cl)c3)cc1CC2	USP1 inh inconclusive
O=c1c2cc(F)ccc2sn1-c1ccccc1	D1 agonist 38.9
CCOC(=O)CC1C(=O)NCCN1Cc1cccc(OC)c1 (configuration not stated)	TRHR enhancer 36
O=C(CN1CCN(Cc2ccccc2F)C1=O)NC1CCCC1	D1 antagonist -30
O=[N+]([O-])c1cc(-c2nc(-c3cccnc3)no2)ccc1NCc1ccccc1	none
CCn1c(=O)cc(SCC(=O)NCCN2CCN(Cc3ccccc3)CC2)c2ccccc21	D1 antagonist -33
CCn1ncc(C2=NOC(C(=O)Nc3cccc(C(C)=O)c3)C2)c1C (configuration not stated)	D1 antagonist -32
NC(=O)NC(=O)COC(=O)c1cccnc1Nc1ccccc1F	none
CN(C(=O)c1ccncc1)c1nnc(-c2cccnc2)s1	none
CCc1ccc(NC(=O)C2CCN(S(=O)(=O)c3ccc4c(c3)CC(C)N4C(C)=O)CC2)cc1 (configuration not stated)	D1 antagonist -31
Cc1ccc(C(=O)Nc2nnc(CC(=O)N/N=C/c3ccc(O)c(O)c3)s2)cc1	none
Cc1ccc2nc(N(CCCN(C)C)C(=O)c3ccc4c(c3)CCCC4)sc2c1	none
O=C(Oc1ccc(NC2=C(Cl)C(=O)c3ccccc3C2=O)cc1)c1ccc([N+](=O)[O-])cc1	none
CN(Cc1ccccc1)C(=O)c1nc2ccccn2c1CNCCn1cccn1	TRHR enhancer 34
CCOc1ccc(Br)cc1C1=NN(C(C)=O)C(c2ccc([N+](=O)[O-])s2)O1 (configuration not stated)	USP1 inh 22µM
CC(C)(C)c1ccc(C2NC(=O)c3n[nH]c(-c4cccs4)c32)cc1 (configuration not stated)	none
O=C(C1=NN(c2ccccc2)C2C(=O)N(c3ccc(Cl)cc3)C(=O)C12)c1ccccc1 (configuration not stated)	D1 agonist 192.3
COc1cccc(CN2CC(C(=O)NCCSc3nnnn3C)CCC2=O)c1 (configuration not stated)	D1 antagonist -37
COCCNCc1ccccc1	none
COc1ccc(-c2nc(C)c(CCNC(=O)c3cccc(C)c3)s2)cc1OC	none
CCOC(=O)c1cccc(NC(=O)CN2C(=O)c3ccccc3Sc3ncccc32)c1	none
COc1ccc(Cl)cc1NC(=O)N1CCN(C2CCCCC2)CC1	TRHR enhancer 36
COc1ccc(-c2cn(Cc3ccc4c(c3)C(=O)c3ccccc3C4=O)nn2)cc1	none
COc1ccccc1CNC(=O)COC(=O)C1=COCCO1	D1 antagonist -66
O=C(CNC(=O)c1ccccc1F)N/N=C/c1cc(Br)ccc1OC(=O)/C=C/c1ccco1	none
Cc1c(CC(=O)N2CCCCC2)c(=O)oc2cc(O)ccc12	none
COc1ccc(N2C(=O)NC3CC2(C)Oc2ccccc23)cc1 (configuration not stated)	D1 antagonist -39.0
CC(C)c1noc(-c2ccccc2OCC(=O)Nc2cccc([N+](=O)[O-])c2)n1	none
Cc1nn(CC(=O)OCC(=O)c2ccc(OC(F)F)cc2)c(C)c1[N+](=O)[O-]	D1 antagonist -31
Cc1cc2c(cc3c(SCc4ccc(Cl)cc4)nncn32)o1	none
Cc1ccc(NC(=O)C2CCCN(S(=O)(=O)c3ccc4[nH]c(=O)ccc4c3)C2)cc1Cl (configuration not stated)	D1 antagonist -48.3
